According to PubChem BioAssay (NCATS):
A number with no mark means an inactive call. Records with an inconclusive call do not appear. The source made the active and inactive calls. Unless noted, the call rests on the fitted dose curve; in most records, active means well fitted curve in either direction with a large enough effect (not every such curve was filed as active); inconclusive means small, poorly fitted or top-dose-only effect, or another doubt; inactive means flat fitted curve, though single readings scatter.

Columns and labels:
[1] = target: Lysosomal acid glucosylceramidase (Homo sapiens) (UniProt P04062); assay: Glucocerebrosidase-p2 (AID 348; in the data active means potency below about 10 µM; further: potency means the concentration at half of the fitted maximal effect); conditions: purified GBA, blue fluorogenic substrate, 40 min
Method in brief: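 Normal human glucocerebrosidase (0.2 nM) with blue fluorogenic substrate (80 uM final) in citrate/phosphate pH 5.9 with 10mM sodium taurocholate, 0.01% tween-20; 40 min RT, NaOH/glycine stop; fluorescence Ex 365/Em 440; AC50 from a titration from 0.6 nM upwards.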

[2] = AP1 Signaling Pathway (AID 357); conditions: ME-180 AP-1-bla reporter, EGF-induced, beta-lactamase ratio, 5 h; at 7.69 µM (top of the series) unless noted;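 further: ME-180 reporter cells stimulated with EGF at its EC50 level; on the % scale 0 is the no-effect control and ±100 the full control effect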
Method in brief: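 Beta-lactamase reporter under AP-1 response element, ME-180 background. Stimulus: EC50 EGF. Compound exposure 5 h, 37 °C. Detection: CCF4, 2.5 h RT, 460/530 nm. Values: AC50 from titration.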

[3] = target: Cytochrome P450 1A2 (Homo sapiens) (UniProt P05177); assay: p450-cyp1a2 (AID 410; calls by dose curve; further: potency means the concentration at half of the fitted maximal effect;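 on activity change, negative = inhibition: -100% = full effect of reference inhibitor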); conditions: recombinant CYP1A2, luciferin-ME demethylation, luminescence; series mostly up to 11.4 µM
Method in brief: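 O-Demethylation of luciferin 6' methyl ether by human CYP1A2 is monitored as luciferase luminescence. Substrate sits at Km (100uM); enzyme is 20nM. Values are scaled to 57 uM furafylline as maximal inhibition.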

[4] = NFAT Signaling Pathway (AID 444); conditions: Jurkat NFAT-bla M1, carbachol, beta-lactamase ratio, 5 h; at 7.69 µM (top of the series) unless noted;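 further: carbachol stimulus at about its EC50 of 1 µM final; on the % scale 0 is the no-effect control and ±100 the full control effect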
Method in brief: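 Jurkat cells with NFAT-driven β-lactamase reporter and co-expressed M1 receptor, stimulated with carbachol (final 1 uM, ~EC50), compound titration, 5 h at 37 °C. CCF4 loaded 1 h at RT; 460/530 nm ratio gave %activity and AC50.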

[5] = Stat Signaling Pathway (AID 446); conditions: ME-180 (cervical carcinoma) SIE beta-lactamase reporter, IL-6 stimulated, 5 h; at 7.69 µM (top of the series) unless noted;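 further: ME-180 cervical cancer cells given 40 pM IL-6 alongside compound; SIE-controlled beta-lactamase reporter measured as 460/530 nm FRET emission ratio; on the % scale 0 is the no-effect control and ±100 the full control effect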
Method in brief: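 Emission at 460 and 530 nm (excitation 405 nm) reports SIE-controlled beta-lactamase in ME-180 cells. Cells received compound with 40 pM IL-6 for 5 hrs at 37 C; data scaled between 300 pM IL-6 and 125 nM JAK-inhibitor controls.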

[6] = target: Glucocorticoid receptor (Homo sapiens) (UniProt P04150); assay: GR-GFP Redistribution (AID 450;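 active means compounds whose dose series gives a full or clear partial fitted curve of increased nuclear translocation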; further: potency means the concentration at half of the fitted maximal effect); conditions: U2OS GR-GFP nuclear translocation, laser cytometry, 2 h
[7] = target: Glucocorticoid receptor (Homo sapiens) (UniProt P04150); assay: GR-EFC Redistribution (AID 451; calls by dose curve; further: potency means the concentration at half of the fitted maximal effect); conditions: CHO-K1 GR-EFC translocation, beta-gal luminescence, 2 h
Method in brief: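 CHO-K1 cells expressing nuclear EA and GR-ED fragments of b-gal; compounds titrated up to 46 uM final, 2 h at 37 C. GR nuclear translocation read as complemented b-gal luminescence after 1 h RT detection.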

[8] = target: Mitogen-activated protein kinase 10 (Mus musculus) (UniProt Q61831); assay: JNK3 AlphaScreen Assay (AID 530); conditions: JNK3 lysate, c-Jun phosphorylation; series mostly up to 11.4 µM;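 further: kinase came from lysate of stimulated human HepG2 cells; signal reports phosphorylation of biotinylated GST-cJun 1-79 at Ser73 with 10 µM ATP; on the % scale 0 is the no-effect control and ±100 the full control effect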
Method in brief: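 Activity was read by AlphaScreen after JNK3-containing HepG2 lysate (cytokine pre-activated) phosphorylated biotinylated GST-cJun with 10 uM ATP at room temperature. Phospho-Ser73 cJun antibody with Protein-A acceptor beads provided detection.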

[9] = target: 3',5'-cyclic-AMP phosphodiesterase 4B (Homo sapiens) (UniProt Q07343); assay: qHTS Assay for Inhibitors of PDE-IV (AID 607; active means well fitted activation curve with a large enough effect in the main read-out, with a control signal flat, not every such curve was filed as active; further: % of control where 0% means no effect); conditions: HEK293 ACTOne CNG channel cells, membrane potential fluorescence; series mostly up to 22.9 µM
Method in brief: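 The readout is membrane depolarisation from a cAMP-sensing CNG channel, detected with a potential dye at ex 535/em 590. Cells were HEK293-derived (endogenous PDE-IV) at 1000 cells/well, titrated up to 22.9 uM final.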

Chain of Cytochrome P450 1A2 (Homo sapiens) (P05177 whole entry, looked up): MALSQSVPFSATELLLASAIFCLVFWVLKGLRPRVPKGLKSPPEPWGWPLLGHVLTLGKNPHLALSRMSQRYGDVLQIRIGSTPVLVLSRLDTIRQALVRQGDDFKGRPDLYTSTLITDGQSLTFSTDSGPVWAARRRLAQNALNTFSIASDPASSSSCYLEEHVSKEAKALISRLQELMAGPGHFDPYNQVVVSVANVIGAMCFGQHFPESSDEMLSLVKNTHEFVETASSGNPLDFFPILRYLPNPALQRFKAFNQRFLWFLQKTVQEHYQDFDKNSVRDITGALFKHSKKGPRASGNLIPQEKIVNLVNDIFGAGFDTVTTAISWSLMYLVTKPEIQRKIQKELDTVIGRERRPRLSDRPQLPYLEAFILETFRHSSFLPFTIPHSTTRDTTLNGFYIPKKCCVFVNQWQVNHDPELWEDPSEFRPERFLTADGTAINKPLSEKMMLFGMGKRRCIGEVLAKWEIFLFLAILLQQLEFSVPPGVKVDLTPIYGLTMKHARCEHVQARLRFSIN
Chain of Glucocorticoid receptor (Homo sapiens) (P04150 whole entry, looked up, the tested form may be a part): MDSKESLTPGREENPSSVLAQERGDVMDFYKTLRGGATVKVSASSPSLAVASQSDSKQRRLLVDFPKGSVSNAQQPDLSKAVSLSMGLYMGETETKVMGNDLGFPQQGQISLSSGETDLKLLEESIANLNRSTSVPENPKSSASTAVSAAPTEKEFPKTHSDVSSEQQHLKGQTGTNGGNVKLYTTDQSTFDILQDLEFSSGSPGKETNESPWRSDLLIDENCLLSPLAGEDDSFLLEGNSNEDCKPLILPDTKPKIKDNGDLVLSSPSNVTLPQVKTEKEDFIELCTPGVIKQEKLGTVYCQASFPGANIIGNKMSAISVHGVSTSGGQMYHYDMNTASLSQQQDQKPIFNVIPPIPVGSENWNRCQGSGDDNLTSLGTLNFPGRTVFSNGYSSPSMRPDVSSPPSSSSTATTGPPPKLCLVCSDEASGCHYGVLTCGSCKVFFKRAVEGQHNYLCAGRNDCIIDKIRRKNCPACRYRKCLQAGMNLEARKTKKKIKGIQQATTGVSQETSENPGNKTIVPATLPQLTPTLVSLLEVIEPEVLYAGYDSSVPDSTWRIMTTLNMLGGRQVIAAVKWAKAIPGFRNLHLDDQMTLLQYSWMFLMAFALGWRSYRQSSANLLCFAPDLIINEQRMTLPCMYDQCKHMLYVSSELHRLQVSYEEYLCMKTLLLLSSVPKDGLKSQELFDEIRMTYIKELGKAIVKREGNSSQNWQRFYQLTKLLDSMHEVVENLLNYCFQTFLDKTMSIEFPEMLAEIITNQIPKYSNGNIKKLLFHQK
Chain of 3',5'-cyclic-AMP phosphodiesterase 4B (Homo sapiens) (Q07343 whole entry, looked up): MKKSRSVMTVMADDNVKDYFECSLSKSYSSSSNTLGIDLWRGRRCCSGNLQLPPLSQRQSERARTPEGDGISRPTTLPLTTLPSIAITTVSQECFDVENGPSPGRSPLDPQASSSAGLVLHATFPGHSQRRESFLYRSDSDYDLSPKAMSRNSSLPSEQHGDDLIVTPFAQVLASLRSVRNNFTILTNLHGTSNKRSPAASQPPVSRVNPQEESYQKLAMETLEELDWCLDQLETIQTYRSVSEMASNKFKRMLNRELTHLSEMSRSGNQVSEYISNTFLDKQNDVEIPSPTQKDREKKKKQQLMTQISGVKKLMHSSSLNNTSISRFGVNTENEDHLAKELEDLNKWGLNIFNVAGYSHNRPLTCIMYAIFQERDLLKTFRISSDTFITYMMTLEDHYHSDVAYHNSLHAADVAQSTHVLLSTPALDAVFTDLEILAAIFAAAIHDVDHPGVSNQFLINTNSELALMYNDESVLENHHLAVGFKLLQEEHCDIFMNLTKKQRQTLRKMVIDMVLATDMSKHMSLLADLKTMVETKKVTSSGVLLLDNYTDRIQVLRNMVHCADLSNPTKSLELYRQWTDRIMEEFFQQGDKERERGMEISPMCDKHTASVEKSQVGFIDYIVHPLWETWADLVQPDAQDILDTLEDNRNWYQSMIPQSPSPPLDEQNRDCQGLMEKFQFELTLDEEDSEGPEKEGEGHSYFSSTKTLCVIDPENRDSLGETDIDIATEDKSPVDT
Chain of Lysosomal acid glucosylceramidase (Homo sapiens) (P04062 whole entry, looked up): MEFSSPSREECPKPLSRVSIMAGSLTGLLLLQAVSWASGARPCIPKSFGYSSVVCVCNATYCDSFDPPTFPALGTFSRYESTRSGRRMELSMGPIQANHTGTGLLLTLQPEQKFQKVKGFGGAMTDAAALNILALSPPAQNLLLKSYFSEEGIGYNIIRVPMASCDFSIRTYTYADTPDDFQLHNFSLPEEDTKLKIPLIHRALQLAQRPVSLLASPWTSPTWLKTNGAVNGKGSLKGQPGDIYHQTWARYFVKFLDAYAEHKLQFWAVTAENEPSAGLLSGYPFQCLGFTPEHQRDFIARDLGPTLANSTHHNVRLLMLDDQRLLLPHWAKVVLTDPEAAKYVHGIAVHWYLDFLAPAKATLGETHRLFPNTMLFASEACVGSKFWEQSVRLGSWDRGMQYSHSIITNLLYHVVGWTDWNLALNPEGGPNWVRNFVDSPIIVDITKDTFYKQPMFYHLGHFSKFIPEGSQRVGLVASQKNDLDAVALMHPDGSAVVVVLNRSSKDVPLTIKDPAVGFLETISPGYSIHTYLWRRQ

**Q.** For `O=C(O)CC[C@]1(C(=O)O)CCC(=O)c2ccccc21`, which Potency [1] is on record?
**A.** > 11.4 µM

**Q.** And the activity change, negative = inhibition [2]?
**A.** 11.8%

**Q.** And the Potency [3]?
**A.** inactive

**Q.** And the activity change, negative = inhibition [4]?
**A.** 4.42%

**Q.** And the activity, negative = inhibition [5]?
**A.** 2.44%

**Q.** What about the Potency [6] of the same compound?
**A.** > 46 µM

**Q.** And the Potency [7]?
**A.** > 9.22 µM

**Q.** And the Potency [8]?
**A.** inactive

**Q.** And the Potency [9]?
**A.** inactive

**Q.** With `c1ccc2cc(-c3cc(-c4cc(-c5ccc6ccccc6c5)on4)no3)ccc2c1` as the compound, how does the Potency [1] read?
**A.** > 11.4 µM

**Q.** What about the activity change, negative = inhibition [2] of the same compound?
**A.** 2.52%

**Q.** What about the Potency [3] of the same compound?
**A.** 1.58 µM (active)

**Q.** What about the activity change, negative = inhibition [4] of the same compound?
**A.** 1.2%

**Q.** What about the activity, negative = inhibition [5] of the same compound?
**A.** 1.33%

**Q.** And the Potency [6]?
**A.** > 46 µM

**Q.** What about the Potency [7] of the same compound?
**A.** > 9.22 µM

**Q.** What about the Potency [8] of the same compound?
**A.** inactive

**Q.** What about the Potency [9] of the same compound?
**A.** inactive

**Q.** For `O=C(O)CCNc1ccccc1C(=O)O`, which Potency [1] is on record?
**A.** > 11.4 µM

**Q.** And the activity change, negative = inhibition [2]?
**A.** -0.595%

**Q.** And the Potency [3]?
**A.** inactive

**Q.** And the activity change, negative = inhibition [4]?
**A.** 4.52%

**Q.** What about the activity, negative = inhibition [5] of the same compound?
**A.** 6.23%

**Q.** And the Potency [6]?
**A.** > 46 µM

**Q.** And the Potency [7]?
**A.** > 9.22 µM

**Q.** And the Potency [8]?
**A.** inactive

**Q.** What about the Potency [9] of the same compound?
**A.** inactive

**Q.** Which Potency [1] does the source give for `NS(=O)(=O)c1ccc(N=Nc2c(O)c(C(=O)O)cc3ccccc23)cc1` here?
**A.** > 11.4 µM

**Q.** What about the activity change, negative = inhibition [2] of the same compound?
**A.** 1.12%

**Q.** What about the Potency [3] of the same compound?
**A.** inactive

**Q.** And the activity change, negative = inhibition [4]?
**A.** 3.68%

**Q.** And the activity, negative = inhibition [5]?
**A.** 5.99%

**Q.** And the Potency [6]?
**A.** > 46 µM

**Q.** What about the Potency [7] of the same compound?
**A.** > 9.22 µM

**Q.** What about the Potency [8] of the same compound?
**A.** inactive

**Q.** What about the Potency [9] of the same compound?
**A.** inactive

**Q.** With `N/N=C1/c2ccccc2N[C@H]1OC(=O)Nc1cccc(Cl)c1` as the compound, how does the Potency [1] read?
**A.** > 11.4 µM

**Q.** What about the activity change, negative = inhibition [2] of the same compound?
**A.** -17.3%

**Q.** What about the Potency [3] of the same compound?
**A.** 0.794 µM (active)

**Q.** What about the activity change, negative = inhibition [4] of the same compound?
**A.** -19.2%

**Q.** What about the activity, negative = inhibition [5] of the same compound?
**A.** -0.394%

**Q.** What about the Potency [6] of the same compound?
**A.** > 46 µM

**Q.** And the Potency [7]?
**A.** > 9.22 µM

**Q.** What about the Potency [8] of the same compound?
**A.** inactive

**Q.** What about the Potency [9] of the same compound?
**A.** inactive

**Q.** Which Potency [1] does the source give for `O=c1c[n+](CC[n+]2cc(=O)o[nH]2)[nH]o1` here?
**A.** > 11.4 µM

**Q.** And the activity change, negative = inhibition [2]?
**A.** 2.98%

**Q.** And the Potency [3]?
**A.** 2.51 µM (active)

**Q.** And the activity change, negative = inhibition [4]?
**A.** 12.3%

**Q.** And the activity, negative = inhibition [5]?
**A.** 4.21%

**Q.** What about the Potency [6] of the same compound?
**A.** > 46 µM

**Q.** What about the Potency [7] of the same compound?
**A.** > 9.22 µM

**Q.** And the Potency [8]?
**A.** inactive

**Q.** And the Potency [9]?
**A.** inactive

**Q.** Which results are given for `Nc1nc(-c2cc(-c3cccc4ccccc34)nc(N)n2)cc(-c2cccc3ccccc23)n1`?
**A.** Potency [1]: > 11.4 µM; activity change, negative = inhibition [2]: -7.45%; activity change, negative = inhibition [3]: -4.4% [at 2.29 µM]; activity change, negative = inhibition [4]: 3.93%; activity, negative = inhibition [5]: -4.92%; Potency [6]: > 46 µM; Potency [7]: > 9.22 µM; Potency [8]: inactive; Potency [9]: inactive

**Q.** Which Potency [1] does the source give for `CCN(CC(=O)O)CC(=O)O` here?
**A.** > 11.4 µM

**Q.** And the activity change, negative = inhibition [2]?
**A.** -0.0102%

**Q.** What about the Potency [3] of the same compound?
**A.** inactive

**Q.** And the activity change, negative = inhibition [4]?
**A.** 0.338%

**Q.** What about the activity, negative = inhibition [5] of the same compound?
**A.** 13.7%

**Q.** And the Potency [6]?
**A.** > 46 µM

**Q.** And the Potency [7]?
**A.** > 9.22 µM

**Q.** And the Potency [8]?
**A.** inactive

**Q.** What about the Potency [9] of the same compound?
**A.** inactive
